# MRP1 act: activates MRP-1; H69AR cells + doxorubicin, viability rescue, CellTiter-Glo; AID 799; 0.61% of 140,000 active; viability increase, % at 10 µM;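 active = viability gain under doxorubicin at or above a set limit, the compound median plus 3 SD, cut at about 4.7% in these data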;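 also: MRP-1 overexpressing cells given doxorubicin 25 µM after compound pretreatment; 18-22 h compound pretreatment then 72 h with doxorubicin before readout; 0% = doxorubicin-only wells and 100% = vehicle-treated cells without doxorubicin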
# PLAP activator: activates human placental alkaline phosphatase; P05187; purified PLAP enzyme, luminescent substrate read-out; stronger effect = higher value; activation fold at 20 µM; 1.2% of 96,000 active; AID 696; in the data active = activation fold above about 2
# PTPN22 inh 2: inhibitors of human LYP (PTPN22) phosphatase | Q9Y2R2 | AID 640 | recombinant LYP catalytic domain, DiFMUP fluorescence | 0.21% of 96,000 active | inhibition, % at 2 µM;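 active = inhibition at 2 µM at or above a set limit, the screen mean plus 3 SD, cut at about 24% in these data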;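 also: 0% = DMSO with enzyme and 100% = enzyme fully blocked by orthovanadate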
# FAK inh: blocks human focal adhesion kinase activity; Q05397; 0.84% of 97,000 active; AID 727; inhibition, %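 (tested at 7 µM)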; biochemical FAK kinase activity assay; in the data active = inhibition above about 19%;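 also: 0% = DMSO and 100% = reference compound high control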
# PTPN22 act: increases human PTPN22 phosphatase activity; Q9Y2R2; recombinant LYP, DiFMUP fluorescence; 0 = plate median, 100 = signal doubled; activation, % at 2 µM; 0.11% of 96,000 active; AID 697;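 active = activation at 2 µM above a set limit, the mean plus 5 SD, cut at about 37% in these data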
# MRP resist rev: reverses drug resistance mediated by MRP; H69AR cells + 2 uM doxorubicin, CellTiter-Glo, 72 h; differential viability (reversal), % at 10 µM; 0.04% of 85,000 active; AID 602;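 active = viability drop by adding the cancer drug above about 55%, with treated viability meeting a 40% cutoff, limit read from the data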;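 also: viability without doxorubicin minus viability with 2 µM doxorubicin for each compound; larger differential means the compound sensitizes cells more to doxorubicin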
# * hit, by the source's call; nt = no result shown. Shown are actives, neighbours in structure and some others; about 2.2% of the full set was active somewhere.
SMILES,MRP1 act,PLAP activator,PTPN22 inh 2,FAK inh,PTPN22 act,MRP resist rev
Cc1ccc(C2CC(c3cccs3)=NN2S(=O)(=O)c2ccc(C)cc2)cc1 (stereo not given),-2.4,nt,nt,nt,nt,nt
O=C(Nc1nc(-c2cccc([N+](=O)[O-])c2)cs1)C(c1ccccc1)c1ccccc1,8.9*,1,-6.0,-1.6,10.2,nt
CCC(Oc1ccccc1)C(=O)Nc1nnc(C(F)(F)F)s1 (stereo not given),10.1*,1.1,10.4,-12.2,-6.3,8.6
CCC(CO)n1c(SCc2cc(=O)oc3cc(C)ccc23)nc2ccccc2c1=O (stereo not given),-4.9,2.7*,3.4,5.1,-0.1,7.1
COc1ccc(Cc2nc(-c3ccc(Cl)cc3)no2)cc1,1.3,2*,-3.6,1.5,1.7,12.6
CCOC(=O)C1=C(C)NC2=C(C(=O)CC(c3cccs3)C2)C1c1cccs1 (stereo not given),-6.0,nt,-1.6,21.3*,2.0,-19.2
COc1cccc(C(=O)NNC(=S)NC2CCCCC2)c1,-0.1,nt,nt,nt,nt,nt
Cc1c(O)c(CN2CCCC2)cc2c3c(c(=O)oc12)CCC3,-1.0,1.8,-10.5,2.9,7.8,14.7
CCn1c2ccccc2c2cc(NC(=O)CC(C)=O)ccc21,4.8*,nt,nt,nt,nt,nt
Cc1sc2nc(CN3CCCC3)nc(N3CCC(C(N)=O)CC3)c2c1C,-3.0,2*,0.1,-2.9,0.5,8.0
Cc1ccsc1C(=O)NNC(=S)NCC(C)C,-0.1,2.2*,8.1,-1.2,-5.3,nt
CCn1c(CNC(=O)COc2ccc(C(C)C)cc2)nnc1SCC(=O)Nc1ccccc1F,-0.3,2*,9.9,1.9,-7.2,nt
CCN(CC)C(=O)c1sc(NC(=O)c2ccncc2)c(C(=O)OC)c1C,-1.9,nt,nt,nt,nt,nt
CCOC(=O)c1cccc(-n2c(-c3ccc(OC)cc3)nc3nc4ccccc4nc32)c1,-5.0,nt,nt,nt,nt,nt
Cc1ccc(OCC(=O)NN=C2c3ccccc3-c3ccccc32)cc1,-2.9,1.1,15.6,1.1,-13.8,nt
CN(C)c1ccc(/C=[N+](\[O-])C2N(c3ccccc3)C(=S)SC2(C)C)cc1 (stereo not given),1.0,nt,nt,nt,nt,nt
Cc1ccc(NC(=O)c2noc3c2CCc2ccccc2-3)cc1,-1.5,0.8,0.0,0.5,3.4,-16.5
Cc1ccc(S(=O)(=O)N2CCC(C(=O)N[C@@H](C)C(=O)Nc3ccc4c(c3)OCO4)CC2)cc1,6.2*,1.2,-1.4,6.0,0.5,0.9
COC(=O)c1ccc(CSc2nc3ccc(C)cc3[nH]2)o1,-3.8,2.2*,-6.0,2.2,3.4,nt
CN(c1ccccc1C(=O)N1CCN(c2ccccc2)CC1)S(C)(=O)=O,-2.1,nt,-9.8,-0.3,10.3,6.8
COc1ccc(CCNC(=O)CSCc2ccc(C)cc2)cc1OC,nt,nt,-2.8,6.4,5.1,nt
Cc1cccc(NC(=S)NNC(=O)c2sccc2C)c1,-1.1,2.1*,6.2,0.0,-3.5,nt
Cc1ccc(/C(=N\O)c2oc3c(C)c4oc(=O)cc(C)c4cc3c2C)cc1,-6.8,nt,-10.4,-1.2,9.8,-5.1
S=c1[nH]nc(-c2cc(-c3ccco3)[nH]n2)n1-c1ccccc1,-4.2,2.1*,-5.5,12.7,8.6,-33.2
O=c1cc(CSc2nnc(Nc3ccccc3)s2)nc2sccn12,-2.5,0.9,4.9,3.1,-3.2,nt
SMILES,MRP1 act,PLAP activator,PTPN22 inh 2,FAK inh,PTPN22 act,MRP resist rev
CC(=O)Nc1ccc(Nc2ncnc3c2cnn3-c2cccc(C)c2)cc1,-0.3,1,5.6,1.7,-4.4,nt
CCNC(=S)NNC(=O)c1cc(CC(C)C)nc2ccccc12,-0.6,2.3*,-12.9,0.0,15.8,nt
COc1ccc2nc(SCC(=O)Nc3ccccc3C#N)[nH]c2c1,-2.0,2.1*,2.7,-1.7,-4.9,-6.3
Cc1ccc(CNC(=O)c2ccccc2N)cc1,-0.8,0.8,59.7*,1.2,-58.6,8.3
Cc1cc(C)c(C(=O)Nc2ccc(Br)c(C(F)(F)F)c2)c(C)c1,-3.9,nt,nt,nt,nt,nt
CCN=c1scc(C)n1/N=C/c1ccc(O)c(O)c1O,6.2*,1.2,21.2,6.2,-17.3,nt
CCNC(=S)NNC(=O)c1cc(-c2ccccc2C)nc2ccccc12,-2.8,1.2,6.6,3.6,-4.2,nt
c1ccc(CNCc2ccc3c(c2)OCO3)nc1,-0.8,nt,4.9,1.6,-2.4,9.3
Cc1sc(-c2ccncc2)nc1OC(=O)c1ccccc1,1.3,1.3,9.4,-3.4,-7.9,-9.6
CCOC(=S)NC(=O)c1sc2ccccc2c1Cl,8.5*,1,-0.4,-2.1,4.2,nt
COc1ccc(OC)c(/C=C/C(=O)N(C)CC(=O)Nc2cc(C)ccc2C)c1,-1.2,nt,nt,nt,nt,nt
Cc1ccc(/C=C2\SC(=S)N(CCC(=O)NNC(=O)c3cccnc3)C2=O)cc1,8.7*,nt,nt,nt,nt,nt
Cc1cc(C)n(-c2ccc(C(=O)Nc3cccc(S(=O)(=O)N(C)C)c3)cc2)n1,5.8*,nt,nt,nt,nt,nt
CC(Oc1ccc(Cl)cc1Cl)C(=O)NC1CCSC1=O (stereo not given),12.5*,1.3,-9.0,0.0,8.8,-8.7

# Assay outcomes: PubChem BioAssay, several laboratories
